Data taken from a collection of fitness landscapes (doi:10.1016/j.celrep.2020.107928).
Over roughly 81,000 sequences, “one-hybrid fitness for binding NBS DNA” has its median near -0.1; the highest 2% begin near 0.36. The list comes from a sample in which the highest values are over-represented; it also holds similar and randomly drawn sequences.

B1: Caulobacter ParB omega fusion; a variant is named by its letters at X, in order, B8GW30 (parent)
chain: MESVVVGEPGMSEGRRGLGRGLSALLGEVDAAPAQAPGEQLGGSREAPIEILQRNPDQPRRTFREEDLEDLSNSIREKGVLQPILVRPSPDTAGEYQIVAGERAWRAAQRAGLKTVPIMVRELDDLAVLEIGIIENVQRADLNVLEEALSYKVLMEKFERTQENIAQTIGKSXSHVANXMRLLXLPDEVQSYLVSGELTAXHARAIAAAADPVALAKQIIEGGLSVRETEALARKAPNLSAGKSKGGRPPRVKDTDTQALESDLSSVLGLDVSIDHRGSTGTLTITYATLEQLDDLCNRLTRGI

Variants of: B1
Assay: one-hybrid fitness for binding NBS DNA (the Noc-binding site; scaled: cognate 1, non-cognate 0); higher = stronger binding
Settings: with NBS DNA site
Outline: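 Fitness here means the log change in variant-to-wild-type read ratio between plasmids sequenced before and after selection. That scale was set so cognate equals 1 and non-cognate equals 0. The selection was a bacterial one-hybrid screen of Caulobacter ParB libraries, four specificity codons randomised, in E. coli USO carrying a HIS3 reporter with the site 19 bp from the promoter, grown 48 hours at 37°C on M9-minus-histidine with 0.1 mM IPTG and 5 mM 3-AT.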

Variant | one-hybrid fitness for binding NBS DNA
HRAM | ≤ 0.2
FIVS | ≤ 0.2
DFTV | ≤ 0.2
TCKT | ≤ 0.2
TRVT | ≤ 0.2
TCNT | ≤ 0.2
TRRN | ≤ 0.2
TRYS | ≤ 0.2
TCRT | ≤ 0.2
TRRT | 0.526
TRDT | ≤ 0.2
TRKT | 0.578
TRRS | 0.38
TRNT | 0.459
TRYT | 0.334
PANE | ≤ 0.2
KSQQ | ≤ 0.2
NCPT | ≤ 0.2
FMKS | ≤ 0.2
QNLL | ≤ 0.2
SKPR | ≤ 0.2
CSPY | ≤ 0.2

Variant | one-hybrid fitness for binding NBS DNA
QVAP | ≤ 0.2
DRAR | ≤ 0.2
QRFR | 0.865
QRAR | 1.01
QRFF | ≤ 0.2
NRAR | ≤ 0.2
IFSI | ≤ 0.2
RYTI | ≤ 0.2
HQWA | ≤ 0.2
NIMG | ≤ 0.2
QTQC | 0.239
QSQT | 0.411
QCQT | 0.526
QTQG | ≤ 0.2
QKQT | 0.578
QDQT | ≤ 0.2
QPQT | ≤ 0.2
QTQT | 0.577
QHQT | 0.363
QAQT | 0.364
QKQF | ≤ 0.2
QKQC | ≤ 0.2

Variant | one-hybrid fitness for binding NBS DNA
FPTH | ≤ 0.2
SIGR | ≤ 0.2
LNNM | ≤ 0.2
TFLV | ≤ 0.2
QLGE | ≤ 0.2
CTTF | ≤ 0.2
YCLC | ≤ 0.2
SKES | ≤ 0.2
QLQN | ≤ 0.2
QLQT | 0.37
QLQP | ≤ 0.2
MYYS | ≤ 0.2
HTKF | ≤ 0.2
FQTK | ≤ 0.2
QSKM | 0.362
QRKM | 0.557
QIKM | 0.249
QAKM | 0.392
QPKM | ≤ 0.2
QAVM | ≤ 0.2
QTVM | ≤ 0.2
QCKM | 0.464

Variant | one-hybrid fitness for binding NBS DNA
QAYM | ≤ 0.2
QTWM | ≤ 0.2
QTKM | 0.563
QRVM | 0.265
WLRR | ≤ 0.2
NYAI | ≤ 0.2
IRSK | ≤ 0.2
DSWA | ≤ 0.2
ITVR | ≤ 0.2
GKRG | ≤ 0.2
QHVM | ≤ 0.2
QKKM | 0.409
QMQM | ≤ 0.2
QMVM | ≤ 0.2
QKPM | ≤ 0.2
QMKM | 0.416
QHNM | ≤ 0.2
QHKM | 0.379
QKVM | 0.273
